Sampled rows, rich in hits. Any-hit rate of the full collection: about 1.6%.
KCNQ2 block = rat KCNQ2 potassium channel inhibitors, primary screen, cell-based, CHO-K1, FluxOR thallium flux, B-score | Potassium voltage-gated channel subfamily KQT member 2 (Rattus norvegicus), O88943 | 20 min; active compounds read low | B-score at 10 µM | hit rate 1.1% among 310,000;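 active = fluorescence ratio B-score at most minus 3 library SDs, with starting brightness B-score within 2 library SDs, cut at about -5.5 in these data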
Target sequence (O88943 whole entry, looked up): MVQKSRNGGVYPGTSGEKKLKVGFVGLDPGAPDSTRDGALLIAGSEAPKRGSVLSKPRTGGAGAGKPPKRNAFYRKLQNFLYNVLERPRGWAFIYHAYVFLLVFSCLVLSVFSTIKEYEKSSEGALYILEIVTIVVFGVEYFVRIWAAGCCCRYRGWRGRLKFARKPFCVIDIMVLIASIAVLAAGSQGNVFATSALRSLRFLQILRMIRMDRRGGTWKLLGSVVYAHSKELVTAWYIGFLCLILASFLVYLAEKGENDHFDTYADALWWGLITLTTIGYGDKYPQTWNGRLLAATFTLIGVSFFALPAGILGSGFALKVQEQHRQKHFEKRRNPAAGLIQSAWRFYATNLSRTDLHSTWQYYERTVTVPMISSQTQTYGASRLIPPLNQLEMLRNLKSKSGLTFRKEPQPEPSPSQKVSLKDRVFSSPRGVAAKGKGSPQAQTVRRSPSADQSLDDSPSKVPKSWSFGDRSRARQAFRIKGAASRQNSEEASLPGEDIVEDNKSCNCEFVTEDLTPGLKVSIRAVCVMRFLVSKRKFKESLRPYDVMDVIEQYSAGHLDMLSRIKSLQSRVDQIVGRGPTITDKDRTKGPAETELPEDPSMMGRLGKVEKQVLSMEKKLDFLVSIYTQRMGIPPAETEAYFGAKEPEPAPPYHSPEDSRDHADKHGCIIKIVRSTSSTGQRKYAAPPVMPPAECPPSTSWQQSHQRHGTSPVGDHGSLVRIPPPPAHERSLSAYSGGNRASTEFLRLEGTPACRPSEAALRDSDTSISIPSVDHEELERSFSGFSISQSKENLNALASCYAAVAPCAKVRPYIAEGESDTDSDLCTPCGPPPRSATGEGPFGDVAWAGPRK
KCNQ2 pot = potentiators of rat KCNQ2 potassium channel; Potassium voltage-gated channel subfamily KQT member 2 (Rattus norvegicus), O88943; CHO-K1 KCNQ2, FluxOR thallium flux fluorescence; active compounds read high; B-score at 10 µM; AID 2239, 2010; hit rate 0.54% among 310,000;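 active = fluorescence ratio B-score at least 3 SD of library B-scores, with initial fluorescence B-score within 3 of them, cut at about 5.3 in these data; same plate scores as AID 2156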;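 note: B-score of peak minus minimum over baseline fluorescence ratio after K+ and Tl+ stimulus; positive B-score means potentiation of KCNQ2 with more thallium influx and brighter signal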
The depositor's hits bear a star.

`CCOC(=O)C1=C(C)N=c2s/c(=C/c3ccccc3)c(=O)n2C1c1ccc(OC)c(OC)c1` (configuration not stated) gave KCNQ2 block inactive.
Screening O=S(=O)(Nc1cccc(-c2nc3cccnc3s2)c1)c1ccc2c(c1)CCCC2 returned KCNQ2 block inactive.
Screening O=C(OCc1ccccc1)c1cccc(-c2nnc(-c3ccccc3)o2)c1 returned KCNQ2 block -6.33* and KCNQ2 pot -6.33.
CC(C)(C)n1nnnc1C(c1cccs1)N(Cc1ccccc1)Cc1cccnc1 (configuration not stated) was read as KCNQ2 block inactive.
O=C(O)c1ccc2c(c1)C(=O)N(c1cccc3ccccc13)C2=O was read as KCNQ2 block inactive.
Cc1cc2ccccc2n1CCNC(=O)Cc1ccccc1 was read as KCNQ2 block inactive.
`COc1ccccc1-c1nc2cc(Cl)ccc2c(=O)n1O` gave KCNQ2 block inactive.
`CCCc1ccc(S(=O)(=O)N2CCN(Cc3ccco3)CC2)cc1` gave KCNQ2 block -5.87* and KCNQ2 pot -5.87.
Cc1cc(NC(=O)c2ccc(F)c(S(=O)(=O)N3CCCCC3)c2)no1 was read as KCNQ2 block inactive and KCNQ2 pot 0.03.
Screening O=c1c(-c2ccccc2)c(-c2ccccc2)oc2cc(O)cc(O)c12 returned KCNQ2 block -5.81* and KCNQ2 pot -5.81.
Cc1cccc(Nc2cc(C)c3c(O)cccc3n2)c1C was read as KCNQ2 block inactive.
COC(=O)c1ccc(OC)c(CSc2nnc(COc3ccc(OC)cc3)o2)c1 was read as KCNQ2 block inactive.
O=C(c1ccc2oc(Cc3ccc(Cl)cc3)nc2c1)N1CC[C@H](O)C1 was read as KCNQ2 block inactive and KCNQ2 pot 1.15.
Screening CCCc1nc(SC)[nH]c(=O)c1C returned KCNQ2 block inactive and KCNQ2 pot 0.57.
`O=C(Nc1ccc(C(O)(C(F)(F)F)C(F)(F)F)cc1)c1ccc(Cl)c([N+](=O)[O-])c1` gave KCNQ2 block -7* and KCNQ2 pot -7.
For Cc1csc(-c2cnn(-c3ccccc3)c2NC(=O)c2ccc(C(F)(F)F)cc2)n1 the results were KCNQ2 block -5.91* and KCNQ2 pot -5.91.
Screening CC(C)N(CCCNC(=O)Cn1c(=O)c2cccn2c2ccc(F)cc21)Cc1ccccc1 returned KCNQ2 block inactive and KCNQ2 pot 0.02.
For COC(=O)c1ccccc1S(=O)c1snnc1C (configuration not stated) the results were KCNQ2 block inactive and KCNQ2 pot 0.98.
Cc1ccc(C(=O)N/C(=C\c2cccs2)c2nc3ccccc3[nH]2)cc1 was read as KCNQ2 block inactive.
`CN(C1=C(NC(=O)c2ccc(Cl)cc2)C(=O)c2ccccc2C1=O)c1ccccc1` gave KCNQ2 block -6.33* and KCNQ2 pot -6.33.
Screening O=C(NCCSc1ccc(Br)cc1)c1ccc2nc[nH]c2c1 returned KCNQ2 block inactive and KCNQ2 pot 3.29.
COc1cccc(CN2C[C@]34C=C[C@@H](C[C@@H]3S2(=O)=O)O4)c1 was read as KCNQ2 block inactive and KCNQ2 pot 0.37.
For C/C(CC(=O)Nc1cc(C)ccn1)=N\NC(=O)C(=O)Nc1cccc(C)c1 the results were KCNQ2 block inactive and KCNQ2 pot 5.36*.
Screening CC(NC(=O)CCN1C(=O)c2ccccc2C1=O)c1ccc2c(c1)CCCC2 (configuration not stated) returned KCNQ2 block inactive and KCNQ2 pot 1.68.
For CC(=O)CC1(O)C(=O)N(Cc2ccccc2)c2ccccc21 (configuration not stated) the results were KCNQ2 block inactive and KCNQ2 pot 0.22.
CCCCCC(O)(c1ccc(OCC)cc1)C(CN1CCOCC1)c1ccccc1 (configuration not stated) was read as KCNQ2 block inactive and KCNQ2 pot 0.62.
`COc1ccc(/C=C2\Sc3ccc(C(=O)NCCN4CCCCCC4)cc3N(C)C2=O)cc1` gave KCNQ2 block -6.43* and KCNQ2 pot -6.43.
Screening CCCCCc1ccc(C(=O)CCCC)c(=S)[nH]1 returned KCNQ2 block inactive and KCNQ2 pot 7.96*.
Screening O=C(NCC1CCCO1)c1cc2c([nH]c3ccccc32)c(-c2cccc(Br)c2)n1 (configuration not stated) returned KCNQ2 block -6.43* and KCNQ2 pot -6.43.
COc1ccc(NC(=O)C(Sc2nnc(-c3ccncc3)n2-c2ccccc2C)c2ccccc2)cc1Cl (configuration not stated) was read as KCNQ2 block -5.55* and KCNQ2 pot -5.55.
For O=C(CC1NCCNC1=O)Nc1cccc([N+](=O)[O-])c1 (configuration not stated) the results were KCNQ2 block inactive and KCNQ2 pot 0.06.
O=C(/C=C/c1ccco1)NC(=S)Nc1ccccc1N1CCCC1 was read as KCNQ2 block inactive.
Screening O=C(NCC1CCCO1)c1cc(-c2ccccc2)nc2ccc(Br)cc12 (configuration not stated) returned KCNQ2 block -7.4* and KCNQ2 pot -7.4.
Cc1cc(C)c2[nH]c(=O)c(C(c3nnnn3CC3CCCO3)N3CCC(C)CC3)cc2c1 (configuration not stated) was read as KCNQ2 block inactive.
For Cc1ccc(C(=O)NCC(=O)N/N=C/c2cccs2)cc1C the results were KCNQ2 block inactive and KCNQ2 pot 0.07.
`Clc1ccc(-c2nnc(-c3ccccc3)c(N3CCSCC3)n2)cc1` gave KCNQ2 block -6* and KCNQ2 pot -6.
O=C(CCc1ccccc1)c1c(O)cc(O)cc1O was read as KCNQ2 block -8.23* and KCNQ2 pot -8.23.
`O=C(NNS(=O)(=O)c1ccccc1[N+](=O)[O-])c1cccc([N+](=O)[O-])c1` gave KCNQ2 block inactive and KCNQ2 pot 0.88.
Screening FC(F)(F)c1ccc(Cl)c(NC2=NCCCCC2)c1 returned KCNQ2 block inactive.
Screening C=CCOc1c(Br)cc(CNc2ccc(NC(=O)C(C)C)c(OC)c2)cc1OCC returned KCNQ2 block inactive and KCNQ2 pot 6.61*.
For CCOC(=O)c1ccc(N2C(=O)CC(NC3CCN(C(=O)c4ccc(F)cc4)CC3)C2=O)cc1 (configuration not stated) the results were KCNQ2 block -9.5* and KCNQ2 pot -9.5.
Screening O=c1c2ccccc2sn1-c1ccccc1 returned KCNQ2 block inactive.
`CCOC(=O)c1c(-c2ccc(C)o2)csc1N` gave KCNQ2 block inactive.
COC(=O)c1sc(S(=O)(=O)Nc2ccc(C)c(C)c2)c(C(=O)OC)c1C was read as KCNQ2 block inactive.
For COc1ccc(S(=O)(=O)Nc2cc(Cl)ccc2OC)cc1 the results were KCNQ2 block inactive.
`CC1=C(C)CC(C(=O)NCc2cccc(Cl)c2)C(C(=O)O)C1` (configuration not stated) gave KCNQ2 block inactive and KCNQ2 pot 0.07.
